Source: PubChem (National Center for Advancing Translational Sciences (NCATS))
This is a sample that favours compounds with a hit; in the whole collection about 4.7% have one here.
TRHR enhancer = qHTS for Small Molecule Agonists and Allosteric Enhancers of Human TRH Receptor: Primary Screen for Enhancers; enhancement, % at 2 µM; Thyrotropin-releasing hormone receptor (Homo sapiens), P34981; 360,000 compounds, 0.66% hits; TRHR cells, fluo-8 calcium fluorescence, EC20 TRH enhancement; AID 493056, 2011; in the data active means enhancement above about 30%; further: 0% is about no effect
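Enhancer read-out: after compound pinning and an initial kinetic agonist-mode read, an EC20 of TRH (10 nM final) was injected and fluo-8 calcium signal (Ex 480/Em 530) followed at 1 s/cycle for 100 cycles in TRHR-expressing cells.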
D1 PAM = Potentiators of Human D1 Dopamine Receptor: qHTS. HEK293 TREx D1 cells, calcium flux, dopamine EC20 potentiation. potentiation, % at 10 µM. 360,000 compounds, 0.036% hits; in the data active means potentiation above about 30%; further: 0% is about no effect
Target sequence (P21728 whole entry, looked up): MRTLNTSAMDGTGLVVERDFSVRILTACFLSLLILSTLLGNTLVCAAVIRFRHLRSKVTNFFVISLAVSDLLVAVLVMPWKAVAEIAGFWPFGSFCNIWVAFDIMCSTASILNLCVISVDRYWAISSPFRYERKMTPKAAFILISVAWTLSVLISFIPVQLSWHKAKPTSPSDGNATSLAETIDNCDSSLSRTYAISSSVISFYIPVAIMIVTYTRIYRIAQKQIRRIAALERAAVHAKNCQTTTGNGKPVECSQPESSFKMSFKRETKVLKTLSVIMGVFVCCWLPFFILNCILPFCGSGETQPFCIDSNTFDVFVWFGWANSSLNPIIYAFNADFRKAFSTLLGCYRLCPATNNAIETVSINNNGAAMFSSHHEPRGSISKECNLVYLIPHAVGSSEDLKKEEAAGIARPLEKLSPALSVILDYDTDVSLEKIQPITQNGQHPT
D1 agonist = Allosteric Agonists of the Human D1 Dopamine Receptor: qHTS; D(1A) dopamine receptor (Homo sapiens), P21728; HEK293 T-REx D1 cells, calcium flux, agonist mode; activation, % at 2 µM; 360,000 compounds, 1% hits; AID 504660, 2011; further: 0% is about no effect
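Inducible HEK293 T-REx D1 cells, force-coupled to calcium signalling, were plated at 4000 cells/well with tetracycline and held overnight at 30 C. After no-wash calcium dye loading, compound-evoked calcium rise over 180 s flagged agonists.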
D1 antagonist = Antagonist of Human D 1 Dopamine Receptor: qHTS | D(1A) dopamine receptor (Homo sapiens), P21728 | activity change, negative = inhibition, % at 10 µM | 360,000 compounds, 3.2% hits | AID 504652, 2011 | HEK293 TREx D1 cells, calcium flux, dopamine EC80; stronger effect = lower value; in the data active means activity change below about -30%; further: on the % scale 0 is the no-effect control and ±100 the full control effect
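HEK293 T-REx cells expressing inducible, force-coupled D1 receptor; no-wash Ca dye, 30–90 min RT. Cmpd → 180 s read at 1 Hz → EC80 DA → 180 s read.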
TRHR ag = qHTS for Small Molecule Agonists and Allosteric Enhancers of Human TRH Receptor: Primary Screen for Agonists | TRHR cells, calcium flux fluo-8, FDSS agonist mode | activation, % at 2 µM | 360,000 compounds, 0.18% hits | AID 493084, 2011; further: 0% is about no effect
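Agonist-mode FDSS calcium read (Ex 480/Em 530, 1 s cycles) in 1536-well TRHR cells with fluo-8 dye, after 10-cycle baseline and 23 nL compound addition; TRH at EC20 (10 nM final) added afterwards for the enhancer phase.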
Active calls of the source: *; · = no result given; ! = not active in a repeat. Unless noted, no stated cut-off is given here; in the data, active means activation above about 30%; inactive means the rest.

SMILES | TRHR enhancer | D1 PAM | D1 agonist | D1 antagonist | TRHR ag
O=C1/C(=C\c2ccc(O)cc2)SC(=S)N1Cc1ccccc1 | 2.6 | -5.5 | 26.9 | -0.1 | 7.9
O=S(=O)(c1ccccc1)N1CCCN(S(=O)(=O)c2ccccc2)CC1 | -2.2 | 3.6 | 14.3 | -45.4* | -0.7
Cc1ccc(-c2nnc(SCC(=O)N3CCCc4ccccc43)o2)cc1 | -1.5 | -3.2 | 1.6 | -24.1 | -0.6
CCCCC12CN3CC(C)(CN(C1)C3c1c[nH]c3ccccc13)C2=O (stereo not drawn) | 1.1 | 1.3 | -1.7 | 0.4 | 5.3
Cc1nn(C)cc1C=NCCOCc1ccccc1 | -4.1 | -6.2 | 1.4 | -31.6* | 0.4
CCc1ccccc1NC(=O)Cn1c2ncccc2c(=O)n1-c1ccccc1 | 24.5 | -7.5 | 4.6 | -44.6* | -0.5
CCCN(CCC)CC(O)Cn1cc(/C=C/C(=O)c2ccccc2)c2ccccc21 (stereo not drawn) | -1.9 | -1.1 | 72.5* | -30.7* | 2.2
CC1=C(C(=O)Nc2cc(Cl)ccc2C)C2(CCCCC2)OC1=O | 7.4 | 1.4 | 32.3* | 14.6 | 0.2
CN(C)S(=O)(=O)c1ccc(Cl)c(NC(=O)CSc2nnnn2-c2ccc(O)cc2)c1 | 11.4 | 4.5 | 15.3 | -31.9* | -1.4
CN(C1CCCC1)C1CCN(C(=O)CNC(=O)/C=C/c2ccccc2)CC1 | 2.8 | -1.9 | 2.7 | -13.1 | 0.6
Cc1csc(NC(=O)c2cc3c(s2)-c2ccccc2OC3)n1 | 3.0 | 3.0 | 3.0 | -8.7 | -0.1
CCn1nc(C)c(CN2CCCC(CNS(=O)(=O)c3ccc(OC)cc3)C2)c1C (stereo not drawn) | -2.2 | 1.3 | 1.0 | 7.8 | -0.4
CCc1ccc(C2CC(=O)c3c([nH]c(C(=O)OC4CCC(C)CC4)c3C)C2)cc1 (stereo not drawn) | -1.6 | -2.9 | 2.9 | 1.7 | 1.0
C/C(=N/NC(=O)c1ccc2c(c1)OCO2)c1cccc([N+](=O)[O-])c1 | -2.8 | -1.3 | -0.3 | 0.6 | -0.5
Cc1ccc(C)c(Nc2nc(-c3cccnc3)cs2)c1 | 3.7 | -7.3 | 1.5 | -39.2* | 3.1
O=C(COC(=O)COc1ccc(Cl)cc1Br)NCc1cccs1 | 11.7 | -9.2 | 0.5 | -31.9* | -0.4
Cc1ccc2oc(=O)c(S(=O)(=O)c3ccc(F)cc3)cc2c1 | -5.1 | 0.3 | 2.1 | -1.4 | -0.6
Cc1ccc(C(=O)Nc2cccc(O)c2)cc1S(=O)(=O)N1CCCCCC1 | -7.1 | -3.2 | 0.5 | -33.4*! | 0.4
CCOC(=O)SC1=N/C(=C\c2ccc(N(C)C)cc2)C(=O)S1 | 2.8 | -2.6 | 32.8* | -8.0 | 10.6
Cc1cccc(-n2c(SCC(=O)Nc3ccc(C)c(C)c3)nc3n[nH]c(C)c3c2=N)c1 | 4.6 | -5.0 | 2.1 | -6.3 | -0.2
O=C(c1nnsc1S(=O)c1ccc(Cl)cc1)N1CCOCC1 (stereo not drawn) | 3.2 | 8.4 | 4.9 | 17.5 | 13.4
COC(=O)CCC(=O)Nc1sc(C)c(C)c1C(N)=O | 2.8 | -6.1 | -0.5 | -40.9* | 0.4
COc1ccc(C(CNC(=O)c2ccc(OC)c(S(=O)(=O)N3CCCC3)c2)N2CCCC2)cc1 (stereo not drawn) | -4.4 | -0.2 | -0.2 | -6.2 | -0.2
CCC1CN(C(=O)Nc2ccccc2C(F)(F)F)c2ccccc2O1 (stereo not drawn) | -1.6 | 1.9 | 4.8 | 13.4 | 0.1
COc1ccc(C2N3CC4(C)CN2CC(C)(C3)C4)cc1OC (stereo not drawn) | 6.3 | 4.2 | 1.8 | -35.6* | 0.2
SMILES | TRHR enhancer | D1 PAM | D1 agonist | D1 antagonist | TRHR ag
O=C(Nc1ccc(Cl)c(Cl)c1)c1ccc(Cn2cc(Cl)cn2)cc1 | 2.6 | -6.5 | 33.5* | -7.4 | 0.0
C/C=C(\C)CN1CCC(Oc2cc(C(=O)NC3CC3)ccc2OC)CC1 | 3.8 | -19.0 | 1.7 | -3.4 | 0.8
COc1ccc2c(c1)CC(C(=O)NCCCN1CCN(c3ccccc3F)CC1)CO2 (stereo not drawn) | 0.6 | -3.1 | 2.7 | -18.8 | 0.2
COc1ccc(-c2cc(C(=O)Nc3cccc(O)c3)on2)cc1OC | -2.9 | 1.1 | 1.2 | 8.1 | -0.6
CN(C)c1ccc(CNC(=O)c2cc(S(=O)(=O)N3CCCC3)cn2C)cc1 | 2.2 | -5.7 | 8.2 | -11.7 | -0.3
COc1cccc(OCc2nc3ccccc3n2Cc2ccccc2C)c1 | -8.9 | 0.5 | 39.9* | -11.0 | 5.2
